# Experimental data published in PubChem BioAssay (Tox21).
# Values joined by “and” are separate entries in the source; they are usually repeats but may differ in a detail not shown here. Identical values can stand only once. Inconclusive results are not listed. Where a call stands in place of a potency, no number is given. More than one record can exist for a structure, and the calls need not agree. Active and inactive are the calls of the source. Calls follow the shape of the dose curve; as a rule, active = well fitted curve in the direction sought with a large enough effect in the repeat runs; inconclusive = weak or mixed curves; inactive = no such curve, though single readings can be large; an effect the other way counts as inactive or inconclusive.
# Legend:
# [1] = A CellTox Green Cytotoxicity Assay to monitor cytotoxicity in HEK293 cells - 40 hour (AID 1224871); also: nearly all actives have a fitted effect of over 45% in size; also: potency is read from the fitted curve at half-maximal effect
# How it was run: (§1)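 Each value comes from one timepoint of a single continuous run in which HEK293 cells with CellTox Green were exposed to compound for up to 40 h at 37 C, dye fluorescence rising with cell death.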
# [2] = qHTS RealTime-Glo MT Cell Viability Assay in HEK293 cells - 16 hour (AID 1224872); also: nearly all actives have a fitted effect of over 50% in size; also: potency is read from the fitted curve at half-maximal effect
# How it was run: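 Homogeneous bioluminescent viability format in HEK293 cells (600 cells/well). Following 5 h at 37 C/5% CO2, 23 nL compound was pintooled; the signal was measured repeatedly during 40 h incubation.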
# [3] = qHTS RealTime-Glo MT Cell Viability Assay in HepG2 cells - 8 hour (AID 1224873); also: nearly all actives have a fitted effect of over 55% in size; also: potency is read from the fitted curve at half-maximal effect
# How it was run: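 Real-time viability: cells seeded at 600 per well together with NanoLuc and cell-permeant prosubstrate, compounds added after 5 h incubation. Luminescence tracked at 0, 8, 16, 24, 32 and 40 h of exposure.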
# [4] = qHTS RealTime-Glo MT Cell Viability Assay in HEK293 cells - 40 hour (AID 1224874); conditions: RealTime-Glo luminescence; max response: stronger effect = lower value; also: nearly all actives have a fitted effect of over 50% in size; also: potency is read from the fitted curve at half-maximal effect
# How it was run: (§2)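 qHTS format; HEK293 cells with NanoLuc/prosubstrate reagent, 37 C/5% CO2 for 5 h pre-dosing; compounds 23 nL in DMSO; luminescence at each time point reflects viable cells.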
# [5] = A CellTox Green Cytotoxicity Assay to monitor cytotoxicity in HEK293 cells - 24 hour (AID 1224875); also: nearly all actives have a fitted effect of over 45% in size; also: potency is read from the fitted curve at half-maximal effect
# How it was run: as §1
# [6] = qHTS RealTime-Glo MT Cell Viability Assay in HepG2 cells - 32 hour (AID 1224877); also: nearly all actives have a fitted effect of over 55% in size; also: potency is read from the fitted curve at half-maximal effect
# How it was run: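 Cell number in HepG2 cultures estimated from NanoLuc luminescence generated by metabolic reduction of a prosubstrate by living cells. The homogeneous, nonlytic format allowed repeated reads at 0, 8, 16, 24, 32 and 40 h of compound exposure.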
# [7] = A CellTox Green Cytotoxicity Assay to monitor cytotoxicity in HepG2 cells - 24 hour (AID 1224878); also: nearly all actives have a fitted effect of over 45% in size; also: potency is read from the fitted curve at half-maximal effect
# How it was run: (§3)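 Continuous culture of HepG2 cells with a membrane-impermeant DNA dye; rising fluorescence marks dead cells. Compound exposure lasted up to 40 h at 37 C, with reads every 8 h from 0 h.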
# [8] = A CellTox Green Cytotoxicity Assay to monitor cytotoxicity in HepG2 cells - 40 hour (AID 1224879); also: nearly all actives have a fitted effect of over 40% in size; also: potency is read from the fitted curve at half-maximal effect
# How it was run: as §3
# [9] = A CellTox Green Cytotoxicity Assay to monitor cytotoxicity in HepG2 cells - 16 hour (AID 1224876); also: nearly all actives have a fitted effect of over 45% in size; also: potency is read from the fitted curve at half-maximal effect
# How it was run: as §3
# [10] = qHTS RealTime-Glo MT Cell Viability Assay in HEK293 cells - 0 hour (AID 1224880)
# How it was run: as §2
Compound,Potency [1],Potency [2],Potency [3],max response [4],Potency [5],Potency [6],Potency [7],Potency [8],Potency [9],Potency [10],Potency [4]
CCCCCCCC(=O)[O-].CCCCCCCC(=O)[O-].[Zn+2],inactive,inactive,inactive,9.04% (inactive),inactive,inactive,inactive,inactive,,,
CC(=O)OCC(C)OC(C)=O (centres undefined),inactive,inactive,inactive,-0.171% (inactive),inactive,inactive,inactive,inactive,inactive,inactive,
CCCN(CCC)c1c([N+](=O)[O-])cc(C(F)(F)F)c(N)c1[N+](=O)[O-],54.8 µM (active),12.3 µM (active),48.9 µM (active),,54.8 µM (active),48.9 µM (active),,,,inactive,19.4 µM (active)
CCCCCCCC/C=C\CCCCCCCCOCCO,31.9 µM (active),3.19 µM (active),inactive,,inactive,inactive,63.7 µM (active),63.7 µM (active),,inactive,3.19 µM (active)
CCCCCCCCCCCCCC[P+](CCCC)(CCCC)CCCC (tested in a mixture with another compound),15.6 µM (active),8.76 µM (active),19.6 µM (active),,17.5 µM (active),19.6 µM (active),15.6 µM (active),13.9 µM (active),19.6 µM (active),inactive,0.349 µM (active)
O=C(c1ccc(O)cc1O)c1ccc(O)cc1O,inactive,inactive,inactive,-12.9% (inactive) and -13.9% (inactive),inactive,inactive,inactive,,inactive,inactive,
NC(=NCCCCCCN=C(N)/N=C(\N)Nc1ccc(Cl)cc1)/N=C(\N)Nc1ccc(Cl)cc1,15.8 µM (active) [middle of 4 runs],19.8 µM (active) [middle of 4 runs],48.7 µM (active) and 44.4 µM (active) and inactive,,24.4 µM (active) [middle of 4 runs],,21.8 µM (active) [middle of 4 runs],,19.8 µM (active) [middle of 4 runs],,6.88 µM (active) [middle of 5 runs]
COc1ccc(C(=O)/C(Br)=C\C(=O)O)cc1,24.5 µM (active),38.9 µM (active),inactive,,34.7 µM (active),,,,inactive,inactive,34.7 µM (active)
Nc1cc(C(F)(F)F)ccc1S,inactive,inactive,inactive,3.21% (inactive),inactive,inactive,inactive,inactive,inactive,inactive,
CCCCc1oc2ccc(NS(C)(=O)=O)cc2c1C(=O)c1ccc(OCCCN(CCCC)CCCC)cc1,19 µM (active),10.7 µM (active),21.3 µM (active),,19 µM (active),9.52 µM (active),19 µM (active),9.52 µM (active),21.3 µM (active),inactive,8.49 µM (active)
O=C(O)c1cc(O)c2c(c1)C(=O)c1cccc(O)c1C2=O,inactive,inactive,inactive,-10.8% (inactive),inactive,inactive,inactive,inactive,inactive,inactive,
NC(=O)N1C(=O)C(C(=O)c2cc(Cl)cs2)c2cc(F)c(Cl)cc21 (centres undefined),inactive,inactive,inactive,-0.493% (inactive),inactive,,inactive,,inactive,,
Cc1ccc(O)c(C(C)(C)C)c1,43.6 µM (active),inactive,inactive,-17.7% (inactive) and -1.19% (inactive),48.9 µM (active),inactive,43.6 µM (active) and 34.7 µM (active),,38.8 µM (active) and 34.7 µM (active),inactive,
CC(=O)N1CCN(c2ccc(OC[C@H]3CO[C@](Cn4ccnc4)(c4ccc(Cl)cc4Cl)O3)cc2)CC1,49 µM (active),21.9 µM (active),49 µM (active),,43.6 µM (active),49 µM (active),,54.9 µM (active),,,21.9 µM (active)
CCCCCCCCCCCCCCCC[N+](C)(C)CCN(Cc1ccc(OC)cc1)c1ncccn1,19 µM (active),1.34 µM (active),10.7 µM (active),,8.49 µM (active),6.01 µM (active),6.74 µM (active),6.01 µM (active),9.52 µM (active),inactive,0.952 µM (active)
COc1cc(/C=C/C(=O)O[C@H]2CC[C@]34C[C@]35CC[C@]3(C)[C@@H]([C@H](C)CCC=C(C)C)CC[C@@]3(C)[C@@H]5CC[C@H]4C2(C)C)ccc1O,inactive,inactive,inactive,1.32% (inactive),inactive,inactive,inactive,,inactive,inactive,
CN(C)c1ccc(SC#N)cc1,inactive,inactive,inactive,0.13% (inactive),inactive,inactive,inactive,inactive,inactive,inactive,
N#CC1(c2ccc(F)cc2)CCC(=O)CC1,inactive,inactive,inactive,6.72% (inactive),inactive,inactive,inactive,inactive,inactive,inactive,
CSc1cnc(C)cn1,89.4 µM (active),inactive,inactive,7.94% (inactive),89.4 µM (active),inactive,63.3 µM (active),63.3 µM (active),89.4 µM (active),inactive,
